Measurements published in PubChem BioAssay (EPA / NIEHS).
Where “and” joins values, the source holds several entries; their conditions need not be identical. Equal values may be shown once. More than one record can exist for a structure, and the calls need not agree. Calls of active or inactive are those of the source. The calls were made as follows: active = hit-call score of the fitted dose curve at least 0.9, where 1 is the maximum; inactive = score below 0.9.

Columns and labels:
[1] = ATG_CRE_CIS: Attagene CIS-FACTORIAL HepG2 Assay for human cAMP Responsive Element (CRE) binding protein 3 (AID 2282926); conditions: HepG2 CRE cis-reporter, Attagene multiplexed mRNA; actives raise or lower the signal
How it was run: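 Readout: fluorescently labelled reporter transcripts resolved by capillary electrophoresis after RT-PCR, taken 24 h post-dosing in transfected HepG2. Endogenous transcription factor activity drives each cis-element reporter; gain or loss of signal fitted relative to DMSO control.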

[2] = target: CCAAT/enhancer-binding protein beta (Homo sapiens) (UniProt P17676); test: ATG_C_EBP_CIS: Attagene CIS-FACTORIAL HepG2 Assay for human CCAAT/Enhancer Binding Protein (C/EBP) beta (AID 2282927); conditions: HepG2 Attagene cis-factorial transcription factor reporter; actives raise or lower the signal
How it was run: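 Endogenous transcription factor activity in human liver HepG2 cells is inferred from induction of a CEBPB-linked reporter mRNA. Exposure lasts 24 h; activity is fitted in both directions relative to DMSO.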

[3] = ATG_CMV_CIS: Attagene CIS-FACTORIAL HepG2 Assay for human CMV (Internal Marker) (AID 2282928); conditions: HepG2 CMV promoter reporter, transcription factor profiling; actives raise or lower the signal;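 also: endpoint acts as a background internal control marker rather than a target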
How it was run: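 Reporter transcripts from transfected HepG2 cells are isolated after 24 h of chemical dosing, reverse-transcribed and amplified. Fragments labeled with 6-FAM are cut with HpaI and quantified by capillary electrophoresis; DMSO defines baseline.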

[4] = target: Aryl hydrocarbon receptor (Homo sapiens) (UniProt P35869); test: ATG_Ahr_CIS: Attagene CIS-FACTORIAL HepG2 Assay for human Aryl Hydrocarbon Receptor (Ahr) (AID 2282930); conditions: HepG2 AhR cis-factorial reporter transcription; actives raise or lower the signal
How it was run: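 Transient MRTU transfection of HepG2 → 24 h compound exposure → total RNA, oligo(dT) RT → PCR, 6-FAM extension, HpaI cut → CE fluorescence. DMSO = baseline; bidirectional curve fit.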

[5] = ATG_AP_1_CIS: Attagene CIS-FACTORIAL HepG2 Assay for human Activator Protein 1 (AP-1) (AID 2282931); conditions: HepG2 Attagene cis-factorial AP-1 reporter mRNA; actives raise or lower the signal
How it was run: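 Readout is reporter transcript level from endogenous transcription factor activity, quantified by RT-PCR with fluorescent primer extension and capillary electrophoresis. Transiently transfected HepG2 cells, 24 h exposure. Curves fitted both directions versus DMSO.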

[6] = ATG_AP_2_CIS: Attagene CIS-FACTORIAL HepG2 Assay for human Activator Protein 2 (AP-2) (AID 2282932); conditions: HepG2 AP-2 cis-reporter, Attagene transcription factor profiling; actives raise or lower the signal
How it was run: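 Transiently transfected HepG2 cells are exposed to chemical for 24 h. Reporter transcripts are then measured as fluorescence following RT-PCR and capillary separation, and gain- or loss-of-signal is fitted relative to DMSO.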

[7] = ATG_BRE_CIS: Attagene CIS-FACTORIAL HepG2 Assay for human Bone Morphogenetic Protein (BMP) Response Element (BRE) (AID 2282933); conditions: HepG2 BMP response element reporter, Attagene transcription factor profiling; actives raise or lower the signal
How it was run: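 A HepG2 multiplex reporter system measured inducible reporter mRNA 24 h post-dosing. Detection: RT-PCR, 6-FAM primer extension, HpaI digestion, capillary electrophoresis. Activity fitted bidirectionally relative to DMSO.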

[8] = target: Retinoic acid receptor alpha (Homo sapiens) (UniProt P10276); test: ATG_DR5_RAR_CIS: Attagene CIS-FACTORIAL HepG2 Assay for human Retinoic Acid Receptor Alpha (RARE), DR5 submotif (AID 2282934); conditions: HepG2 Attagene cis-factorial RARE DR5 reporter, mRNA; actives raise or lower the signal;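 as to AC50: reporter responds to endogenous RAR alpha beta and gamma in HepG2 not RARA alone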
How it was run: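 Transient MRTU transfection of HepG2; 24 h compound treatment; TriZol RNA, oligo(dT) RT, PCR, FAM labelling, capillary electrophoresis. Bidirectional fit vs DMSO. Endogenous TF activity at DR5 RARE.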

[9] = ATG_DR4_LXR_CIS: Attagene CIS-FACTORIAL HepG2 Assay for human Liver X Receptor (LXR), DR4 submotif (AID 2282929); conditions: HepG2 Attagene DR4 cis-reporter, mRNA transcription; actives raise or lower the signal
How it was run: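 The endpoint is DR4-element-driven reporter transcripts after 24 h chemical exposure of transfected HepG2 cells. These were measured via RT-PCR and capillary electrophoresis, and gain or loss of signal was fitted relative to DMSO controls.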

[10] = APR_HepG2_NuclearSize_72hr: Apredica 72-hour HepG2 Assay for Nuclear Size (AID 2282925); conditions: high-content imaging, actives raise or lower the signal
How it was run: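 Nuclear size was read by high-content imaging of Hoechst 33342 stain after formaldehyde fixation. Compounds ran 72 h on HepG2 at 0.39 to 200 uM, with final DMSO 0.5% v/v. Curves fitted both directions relative to DMSO control.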

Measured: AC50

Chain of Aryl hydrocarbon receptor (Homo sapiens) (P35869 whole entry, looked up): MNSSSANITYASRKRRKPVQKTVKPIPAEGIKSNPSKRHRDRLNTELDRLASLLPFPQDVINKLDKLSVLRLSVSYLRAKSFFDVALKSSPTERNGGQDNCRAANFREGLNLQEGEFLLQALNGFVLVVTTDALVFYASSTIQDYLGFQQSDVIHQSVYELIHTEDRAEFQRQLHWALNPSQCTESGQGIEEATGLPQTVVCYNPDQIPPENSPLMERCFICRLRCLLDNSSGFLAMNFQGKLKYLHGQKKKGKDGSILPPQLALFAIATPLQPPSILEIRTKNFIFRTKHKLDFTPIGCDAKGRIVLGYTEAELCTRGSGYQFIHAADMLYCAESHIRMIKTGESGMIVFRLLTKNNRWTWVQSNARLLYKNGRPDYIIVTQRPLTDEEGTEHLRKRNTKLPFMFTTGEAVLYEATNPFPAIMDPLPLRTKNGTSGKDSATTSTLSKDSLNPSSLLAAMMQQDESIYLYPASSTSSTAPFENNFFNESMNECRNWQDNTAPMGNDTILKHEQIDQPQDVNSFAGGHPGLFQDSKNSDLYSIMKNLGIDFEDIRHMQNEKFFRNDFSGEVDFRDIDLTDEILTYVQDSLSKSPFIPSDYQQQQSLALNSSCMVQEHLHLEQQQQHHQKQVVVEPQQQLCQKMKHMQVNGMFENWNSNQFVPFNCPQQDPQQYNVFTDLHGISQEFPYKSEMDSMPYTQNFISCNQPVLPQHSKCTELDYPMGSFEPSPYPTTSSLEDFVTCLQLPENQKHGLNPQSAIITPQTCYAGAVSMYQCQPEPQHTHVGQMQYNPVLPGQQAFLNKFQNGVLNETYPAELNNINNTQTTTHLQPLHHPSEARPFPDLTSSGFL
Chain of CCAAT/enhancer-binding protein beta (Homo sapiens) (P17676 whole entry, looked up): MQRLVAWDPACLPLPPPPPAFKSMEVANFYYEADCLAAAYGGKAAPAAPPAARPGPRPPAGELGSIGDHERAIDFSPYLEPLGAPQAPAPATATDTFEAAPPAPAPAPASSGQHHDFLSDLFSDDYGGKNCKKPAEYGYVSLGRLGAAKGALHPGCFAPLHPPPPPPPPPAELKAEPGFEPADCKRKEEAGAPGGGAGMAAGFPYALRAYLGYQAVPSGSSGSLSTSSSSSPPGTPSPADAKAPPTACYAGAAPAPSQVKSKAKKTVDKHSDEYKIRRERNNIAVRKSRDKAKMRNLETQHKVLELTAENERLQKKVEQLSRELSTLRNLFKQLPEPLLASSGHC
Chain of Retinoic acid receptor alpha (Homo sapiens) (P10276 whole entry, looked up): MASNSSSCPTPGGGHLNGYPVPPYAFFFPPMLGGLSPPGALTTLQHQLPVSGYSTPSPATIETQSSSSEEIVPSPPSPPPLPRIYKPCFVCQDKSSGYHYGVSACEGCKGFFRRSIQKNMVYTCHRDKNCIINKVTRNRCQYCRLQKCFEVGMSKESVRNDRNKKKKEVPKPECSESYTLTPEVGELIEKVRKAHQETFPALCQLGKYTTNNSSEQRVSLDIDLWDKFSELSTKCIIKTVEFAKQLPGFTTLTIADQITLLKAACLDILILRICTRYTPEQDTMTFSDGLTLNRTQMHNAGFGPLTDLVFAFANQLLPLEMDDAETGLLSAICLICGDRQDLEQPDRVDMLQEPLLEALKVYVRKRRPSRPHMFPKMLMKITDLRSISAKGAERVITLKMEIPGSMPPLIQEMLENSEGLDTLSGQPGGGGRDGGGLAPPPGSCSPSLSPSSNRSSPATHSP

ClC(Cl)=C(c1ccc(Cl)cc1)c1ccccc1Cl
inactive: [1] | [2] | [6] | [7]
active: [3] 36.5 µM | [4] 27.2 µM | [5] 57.5 µM | [8] 27 µM

Nc1ccc(Sc2ccc(N)cc2)cc1
active: [4] 19.4 µM
not listed: [9] | [10]
inactive: all other assays above

N#Cc1c(-c2ccc(Cl)cc2)[nH]c(C(F)(F)F)c1Br
inactive: [9] | [6] | [8]
active: [1] 0.019 µM | [2] 0.0342 µM | [3] 3.01 µM | [4] 0.0823 µM | [5] 0.0823 µM | [7] 8.08 µM

CC(O)C(F)(F)C(F)(F)F (centres undefined)
not listed: [7] | [10]
inactive: all other assays above

C/C(=N\NC(=O)Nc1cc(F)cc(F)c1)c1ncccc1C(=O)O
active: [4] 57.2 µM and 46.1 µM
not listed: [8] | [9] | [10]
inactive: all other assays above

C=CC(=O)OCC(CC)(COC(=O)C=C)COC(=O)C=C
active: [3] 12.1 µM | [9] 16.8 µM | [4] 35.9 µM | [5] 113 µM
not listed: [10]
inactive: all other assays above

CNC(=O)Oc1ccc(N(C)C)c(C)c1
not listed: [7] | [10]
inactive: all other assays above

COC(=O)C(F)(F)C(F)(F)OC(F)(C(F)(F)F)C(F)(F)OC(F)=C(F)F (centres undefined)
inactive: [1] | [2] | [3] | [9] | [4] | [5] | [6] | [8]
active: [9] 20.2 µM | [5] 9.89 µM

CC(C)(C)N(NC(=O)c1ccc(Cl)cc1)C(=O)c1ccccc1
not listed: [10]
inactive: all other assays above

O=C(O)C(F)(F)OC(F)(F)C(F)(F)OC(F)(F)F
not listed: [10]
inactive: all other assays above

O=S1(=O)OCC2C(CO1)C1(Cl)C(Cl)=C(Cl)C2(Cl)C1(Cl)Cl (centres undefined)
active: [1] 171 µM | [9] 8.33 µM | [4] 2.9 µM | [8] 171 µM
inactive: [2] | [3] | [5] | [6]

O=c1ssc(Cl)c1Cl
active: [1] 50.9 µM | [2] 53.4 µM | [9] 52.7 µM
not listed: [7] | [10]
inactive: all other assays above

CCOP(=S)(OCC)SCS(=O)(=O)CC
not listed: [7] | [10]
inactive: all other assays above

ClC(Cl)c1ccccc1
not listed: [3] | [7] | [9]
inactive: all other assays above

O=S(=O)(F)C(F)(F)C(F)(F)C(F)(F)C(F)(F)C(F)(F)C(F)(F)C(F)(F)C(F)(F)F
not listed: [7] | [10]
inactive: all other assays above

OCC(F)(F)OC(F)(F)C(F)(F)OC(F)(F)C(F)(F)OC(F)(F)F
active: [9] 80.8 µM
inactive: [1] | [2] | [3] | [9] | [4] | [5] | [6] | [8]

O=C(O)C(F)(F)C(F)(F)C(=O)O
not listed: [10]
inactive: all other assays above

Clc1ccc(Oc2ccccc2)cc1
not listed: [10]
inactive: all other assays above

COC(N)=O
not listed: [7] | [10]
inactive: all other assays above

O=C(O)C(F)(OC(F)(F)C(F)(F)C(F)(F)F)C(F)(F)F (centres undefined)
not listed: [10]
inactive: all other assays above

Oc1ccccc1Br
not listed: [9] | [10]
inactive: all other assays above

OCC(F)(F)OC(F)(F)C(F)(F)OC(F)(F)C(F)(F)OC(F)(F)CO
active: [1] 35.5 µM
not listed: [3] | [10]
inactive: all other assays above

O=NN1CCCC1
not listed: [3] | [9] | [10]
inactive: all other assays above

COP(=O)(CCC(=O)NCO)OC
not listed: [9] | [10]
inactive: all other assays above

CC(C)(C)c1ccc(O)cc1
active: [3] 100 µM
inactive: [2] | [4] | [6]

CC1(C)CN=C(NN=C(/C=C/c2ccc(C(F)(F)F)cc2)/C=C/c2ccc(C(F)(F)F)cc2)NC1
inactive: [4] | [5] | [6] | [8]
active: [1] 8.42 µM | [2] 3.09 µM | [9] 8.29 µM | [7] 16.7 µM

Cc1cc(C)c(C(=O)P(=O)(c2ccccc2)c2ccccc2)c(C)c1
active: [6] 59.3 µM
not listed: [9] | [10]
inactive: all other assays above

O=[N+]([O-])c1cc(Cl)ccc1Cl
not listed: [7] | [9] | [10]
inactive: all other assays above

CCCCC(CC)COC(=O)c1c(Br)c(Br)c(Br)c(Br)c1C(=O)OCC(CC)CCCC (centres undefined)
not listed: [3] | [9] | [10]
inactive: all other assays above

COP(=O)(O)OC
not listed: [9] | [10]
inactive: all other assays above

CCOP(=S)(OCC)SCSc1ccc(Cl)cc1
not listed: [3] | [10]
inactive: all other assays above

O=C(O)C=CC(F)(C(F)(F)F)C(F)(F)F
not listed: [3] | [7] | [10]
inactive: all other assays above

Oc1ccc(I)cc1
not listed: [9] | [10]
inactive: all other assays above

O=c1[nH]c2ccccc2c(=O)o1
active: [4] 89.5 µM
not listed: [3] | [10]
inactive: all other assays above

CCOP(=S)(S)OCC
not listed: [3] | [10]
inactive: all other assays above

CC(=O)CCc1ccc2c(c1)OCO2
not listed: [9] | [10]
inactive: all other assays above

Cc1ccc(C(=O)Cl)cc1
not listed: [3] | [7] | [10]
inactive: all other assays above

NNC(N)=S
not listed: [3] | [7] | [10]
inactive: all other assays above

Cn1[nH]nnc1=S
not listed: [3] | [9] | [10]
inactive: all other assays above

CCCCOCCOP(=O)(OCCOCCCC)OCCOCCCC
not listed: [3] | [4] | [10]
inactive: all other assays above

FC(F)(F)c1ccc(Cl)cc1
not listed: [9] | [10]
inactive: all other assays above

CCOP(=S)(OCC)SCn1nnc2ccccc2c1=O
active: [7] 173 µM
not listed: [9] | [10]
inactive: all other assays above

O=C(CBr)OCc1ccccc1
not listed: [3] | [10]
inactive: all other assays above

C=CC(=O)OCC(F)(F)C(F)F
active: [9] 67 µM
not listed: [3] | [10]
inactive: all other assays above

C=C(C)C(=O)OCC1CO1 (centres undefined)
not listed: [3] | [10]
inactive: all other assays above

CC(Cl)CN(C)C (centres undefined)
not listed: [3] | [9] | [10]
inactive: all other assays above

CCOC(=O)c1ccccc1N
inactive: [1] | [2] | [4] | [5] | [6] | [8]

N#Cc1cc([N+](=O)[O-])ccc1N
active: [4] 2.51 µM
not listed: [3] | [9] | [10]
inactive: all other assays above

O=S(=O)(c1ccc(O)cc1)c1ccc(O)cc1
not listed: [3] | [10]
inactive: all other assays above

OCC(F)(F)OC(F)(F)C(F)(F)OC(F)(F)CO
not listed: [3] | [10]
inactive: all other assays above

O=C(O)C(F)(F)OC(F)(F)C(F)(F)OC(F)(F)C(=O)O
not listed: [3] | [9] | [10]
inactive: all other assays above

CCCCOCC1CO1 (centres undefined)
not listed: [3] | [10]
inactive: all other assays above

CCCCc1ccc(O)cc1
active: [5] 148 µM
not listed: [3] | [10]
inactive: all other assays above

N#Cc1ccc(O)cc1
not listed: [3] | [10]
inactive: all other assays above

CC(O)C#N (centres undefined)
not listed: [3] | [10]
inactive: all other assays above

Cc1ccc(O)cc1C
not listed: [1] | [5] | [10]
inactive: all other assays above

CCOP(=S)(NC(C)C)Oc1ccccc1C(=O)OC(C)C (centres undefined)
not listed: [9] | [10]
inactive: all other assays above

CC(C)Nc1ccc(Nc2ccccc2)cc1
inactive: [1] | [2] | [4] | [6] | [8]
active: [3] 60 µM | [5] 60 µM

NC(=O)C(F)(F)C(F)(F)F
not listed: [9] | [10]
inactive: all other assays above

CC1=C(C(=O)Nc2ccccc2)S(=O)(=O)CCO1
inactive: [1] | [2] | [4] | [8]
active: [9] 44.3 µM | [5] 66.8 µM | [6] 18.1 µM | [7] 6.73 µM
